Reference: PubChem BioAssay (NCATS)
Several values for one entry are separate records, joined by “and”; a condition that tells them apart may be missing. Equal values may be shown once. Results filed as inconclusive are left out. Entries that show only a call come without a potency. Activity calls are given as the source filed them. Unless noted, the call rests on the fitted dose curve.

Key:
[1] = target: DNA dC->dU-editing enzyme APOBEC-3G (Homo sapiens) (UniProt Q9HC16); assay: qHTS for inhibitors of Vif-A3G interactions: Validation (AID 588379; active means well fitted inhibition curve with a large enough effect)
Method in brief: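 HeLa cells stably expressing Vif and A3G-eYFP, 700 cells/well, incubated overnight at 37 deg C, then exposed to compound overnight at 37 deg C. Inhibition of Vif-mediated degradation read as increased yellow fluorescence (Ex 488/Em 500-530) by laser-scanning cytometry.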

[2] = target: Estrogen receptor (Homo sapiens) (UniProt P03372); assay: qHTS assay for small molecule antagonists of estrogen receptor alpha signaling (AID 588513; active means well fitted curve in the direction sought with a large enough effect in the signal ratio, with a control signal flat, not every such curve was filed as active; the % refers to the signal ratio)
Method in brief: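 Beta-lactamase reporter, antagonist mode, HEK 293 GripTite cells; 0.5nM E2 stimulus, 18 h, 37 C; CCF4 dye 2 h RT; fluorescence. IC50 and efficacy from Hill fits, normalized to E2 and DMSO.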

[3] = target: Estrogen receptor (Homo sapiens) (UniProt P03372); assay: qHTS assay for small molecule agonists of estrogen receptor alpha signaling (AID 588514); further: nearly all actives have a fitted effect of over 70% in size
Method in brief: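 Cells were plated at 5000/well, incubated 4 hrs at 37 C, dosed with compound titration series, incubated 18 hrs at 37 C, loaded with CCF4 dye for 2 hrs at RT, then fluorescence was read.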

[4] = target: Androgen receptor (Homo sapiens) (UniProt P10275); assay: qHTS assay for small molecule agonists of androgen receptor signaling (AID 588515; active means well fitted curve in the direction sought with a large enough effect in the signal ratio, with a control signal flat; the % refers to the signal ratio); conditions: AR-UAS-bla HEK293, beta-lactamase ratio, agonist 16 h; stronger effect = higher value
Method in brief: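 EC50 and efficacy came from Hill fits of titrations (up to 92 uM) normalized to 30 nM R1881 as 100% and DMSO as 0%. Compound exposure was 16 h at 37 C on AR-UAS-bla HEK293 cells, with a 405/460/530 nm CCF4 fluorescence read.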

[5] = target: Androgen receptor (Homo sapiens) (UniProt P10275); assay: qHTS assay for small molecule antagonists of androgen receptor signaling (AID 588516; active means well fitted curve in the direction sought with a large enough effect in the signal ratio, with a control signal flat, not every such curve was filed as active; the % refers to the signal ratio)
Method in brief: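 HEK293 AR-UAS-bla cells, 10% dialyzed FBS medium; cpd titration + R1881 10 nM final, 16 h 37 C; CCF4 2 h RT; FRET ratio; IC50/efficacy via Hill fit.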

[6] = target: Bile acid receptor (Homo sapiens) (UniProt Q96RI1); assay: qHTS assay for small molecule antagonists of farnesoid X receptor signaling (AID 588526)
Method in brief: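 Antagonist mode: titrated compounds tested against chenodeoxycholic acid stimulation (normalized to 50 uM CDCA and DMSO) in GeneBLAzer HEK293T cells for 16 h. Beta-lactamase read by CCF4 fluorescence; IC50 from Hill fits.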

[7] = target: Bile acid receptor (Homo sapiens) (UniProt Q96RI1); assay: qHTS assay for small molecule agonists of farnesoid X receptor signaling (AID 588527); conditions: HEK293T FXR-UAS-bla, beta-lactamase ratio, 16 h; stronger effect = higher value; further: series mostly up to about 77 µM
Method in brief: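 FXR-UAS-bla HEK293T cells (10% dialyzed FBS) preincubated 5-7 h at 37 C, then compounds at up to 92 uM for 16 h at 37 C. CCF4 beta-lactamase read-out after 2 h RT. Normalized to chenodeoxycholic acid (100 uM) and DMSO; Hill fit gave EC50 and efficacy.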

[8] = target: Glucocorticoid receptor (Homo sapiens) (UniProt P04150); assay: qHTS assay for small molecule agonists of glucocorticoid receptor signaling (AID 588532; active means well fitted curve in the direction sought with a large enough effect in the signal ratio, with a control signal flat; the % refers to the signal ratio); conditions: HeLa MMTV-bla, beta-lactamase ratio, agonist, 18 h; stronger effect = higher value; percent of dexamethasone control, DMSO zero
Method in brief: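 Cells were plated and rested 3-5 h at 37 C, compounds were added in titration and incubated 18 h, then CCF4 substrate was loaded for 2 h at RT before reading blue/green fluorescence. EC50 came from Hill-equation fitting.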

[9] = target: Glucocorticoid receptor (Homo sapiens) (UniProt P04150); assay: qHTS assay for small molecule antagonists of glucocorticoid receptor signaling (AID 588533; active means well fitted inhibition curve with a large enough effect in the signal ratio, with a control signal flat, not every such curve was filed as active; the % refers to the signal ratio)
Method in brief: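 Antagonist-mode qHTS: compound titrations added to GRE-bla HeLa cells, then dexamethasone 2 nM final; 18 h, 37 C. CCF4 FRET fluorescence normalized to dexamethasone and DMSO; IC50 from Hill fit.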

[10] = target: Peroxisome proliferator-activated receptor gamma (Homo sapiens) (UniProt P37231); assay: qHTS assay for small molecule agonists of peroxisome proliferator-activated receptor gamma signaling (AID 588536; active means well fitted curve in the direction sought with a large enough effect in the signal ratio, with a control signal flat, not every such curve was filed as active; the % refers to the signal ratio)
Method in brief: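 GeneBLAzer PPAR-gamma-UAS-bla HEK293 cells in 1% charcoal/dextran-treated FBS medium were treated 16 h at 37 C with compounds. Beta-lactamase activity was read by CCF4 ratio (460/530 nm). Response was normalized to 2 uM rosiglitazone (100%) and DMSO, then Hill-fitted for EC50 and efficacy.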

[11] = target: Peroxisome proliferator-activated receptor gamma (Homo sapiens) (UniProt P37231); assay: qHTS assay for small molecule antagonists of peroxisome proliferator-activated receptor gamma signaling (AID 588537; active means well fitted inhibition curve with a large enough effect in the signal ratio, with a control signal flat, not every such curve was filed as active; the % refers to the signal ratio; further: potency means the concentration at half of the fitted maximal effect)
Method in brief: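 PPARγ-UAS-bla HEK293 cells (3000/well) in 1% charcoal/dextran-stripped FBS are treated with compound, then stimulated with 50 nM rosiglitazone for 16 h at 37 °C. Read-out is CCF4 β-lactamase fluorescence after 2 h at RT. IC50 comes from Hill fits normalised to rosiglitazone and DMSO.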

[12] = target: Vitamin D3 receptor (Homo sapiens) (UniProt P11473); assay: qHTS assay for small molecule antagonists of vitamin D receptor signaling (AID 588541);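 further: receptor activated by calcitriol during compound treatment; series mostly up to about 77 µM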
Method in brief: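 VDR-UAS-bla HEK293T cells in 2% charcoal-stripped FBS were stimulated with 1-alpha,25-dihydroxyvitamin D3 (3 nM final) plus compound for 16 h at 37 C. The beta-lactamase CCF4 readout was normalized to 50 nM agonist and DMSO, and Hill fits gave IC50.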

[13] = qHTS assay for small molecule agonists of retinoid X receptor alpha signaling (AID 588544); conditions: HEK293T RXRa-UAS-bla, beta-lactamase reporter, 18 h; 530 nm emission
[14] = target: Retinoic acid receptor RXR-alpha (Homo sapiens) (UniProt P19793); assay: as above
[15] = target: Thyroid hormone receptor beta (Homo sapiens) (UniProt P10828); assay: qHTS assay for small molecule agonists of thyroid hormone receptor beta signaling (AID 588545)
Method in brief: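 Agonist-mode beta-lactamase reporter assay, HEK 293 cells, 2% charcoal/dextran FBS; cells plated 4 hrs, compound 18 hrs at 37 C, CCF4 2 hrs RT. Normalized to 10 nM T3 (100%) and DMSO (0%); Hill fit gives EC50, efficacy.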

[16] = qHTS assay for small molecule antagonists of retinoid X receptor alpha signaling (AID 588546); conditions: HEK293T RXRa-UAS-bla, beta-lactamase ratio, antagonist mode; measured here: W530 green channel, cytotoxicity proxy;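 further: cells stimulated with 9-cis-retinoic acid as agonist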
Method in brief: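 Beta-lactamase reporter inhibition, read as CCF4 fluorescence ratio (ex 405, em 460/530 nm) after 2 h at RT. HEK293T UAS-bla cells, 2500/well, were stimulated with 9-cis-RA at 500 or 100 nM final alongside test compound for 18 h at 37 C.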

[17] = target: Peroxisome proliferator-activated receptor delta (Homo sapiens) (UniProt Q03181); assay: qHTS assay for small molecule agonists of peroxisome proliferator-activated receptor delta signaling (AID 588534)
Method in brief: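 Fluorescence from CCF4 substrate cleavage by beta-lactamase reporter, read 2 hrs at RT, measured agonist activity. Compounds were tested with 18 hrs exposure at 37 C. Concentration-response data fitted to Hill equation.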

[18] = qHTS assay for small molecule antagonists of peroxisome proliferator-activated receptor delta signaling (AID 588535; active means well fitted inhibition curve with a large enough effect in the signal ratio, with a control signal flat, not every such curve was filed as active; the % refers to the signal ratio;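 on max response: cells co-treated with a PPAR-delta agonist as stimulator during compound exposure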); conditions: HEK293T PPARd-UAS-bla, beta-lactamase FRET ratio, 18 h; 460 nm channel
Method in brief: (§1)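 Antagonist-mode beta-lactamase reporter (GeneBLAzer PPAR-delta-UAS-bla) in HEK293T cells, 2% charcoal/dextran FBS, 4000 cells/well. Compound titrations, 18 h at 37 C; CCF4 ratio read, IC50 and efficacy from Hill fits.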

[19] = target: Peroxisome proliferator-activated receptor delta (Homo sapiens) (UniProt Q03181); assay: as above
Method in brief: as §1

[20] = target: Vitamin D3 receptor (Homo sapiens) (UniProt P11473); assay: qHTS assay for small molecule agonists of vitamin D receptor signaling (AID 588543)
Method in brief: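 β-lactamase reporter, VDR-UAS-bla HEK293T, agonist mode. Cells plated 5 h at 37 °C, compound titration 16 h at 37 °C, CCF4 dye 2 h RT, ratio 460/530 nm. Hill fit → EC50, efficacy vs 50 nM 1α,25-(OH)2D3.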

Sequence of Retinoic acid receptor RXR-alpha (Homo sapiens) (P19793 whole entry, looked up): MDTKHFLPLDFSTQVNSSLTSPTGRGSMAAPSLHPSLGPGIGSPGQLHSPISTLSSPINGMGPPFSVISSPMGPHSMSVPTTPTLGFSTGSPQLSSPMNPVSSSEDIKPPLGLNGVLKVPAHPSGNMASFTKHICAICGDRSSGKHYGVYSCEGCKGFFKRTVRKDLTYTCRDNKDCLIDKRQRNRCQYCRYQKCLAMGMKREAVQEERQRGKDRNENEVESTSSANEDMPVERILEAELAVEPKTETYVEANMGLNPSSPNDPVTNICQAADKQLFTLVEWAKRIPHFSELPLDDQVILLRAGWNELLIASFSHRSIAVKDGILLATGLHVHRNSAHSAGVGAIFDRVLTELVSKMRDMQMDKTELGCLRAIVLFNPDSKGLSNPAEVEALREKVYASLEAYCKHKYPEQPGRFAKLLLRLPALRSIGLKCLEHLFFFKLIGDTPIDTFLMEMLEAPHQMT
Sequence of Peroxisome proliferator-activated receptor gamma (Homo sapiens) (P37231 whole entry, looked up): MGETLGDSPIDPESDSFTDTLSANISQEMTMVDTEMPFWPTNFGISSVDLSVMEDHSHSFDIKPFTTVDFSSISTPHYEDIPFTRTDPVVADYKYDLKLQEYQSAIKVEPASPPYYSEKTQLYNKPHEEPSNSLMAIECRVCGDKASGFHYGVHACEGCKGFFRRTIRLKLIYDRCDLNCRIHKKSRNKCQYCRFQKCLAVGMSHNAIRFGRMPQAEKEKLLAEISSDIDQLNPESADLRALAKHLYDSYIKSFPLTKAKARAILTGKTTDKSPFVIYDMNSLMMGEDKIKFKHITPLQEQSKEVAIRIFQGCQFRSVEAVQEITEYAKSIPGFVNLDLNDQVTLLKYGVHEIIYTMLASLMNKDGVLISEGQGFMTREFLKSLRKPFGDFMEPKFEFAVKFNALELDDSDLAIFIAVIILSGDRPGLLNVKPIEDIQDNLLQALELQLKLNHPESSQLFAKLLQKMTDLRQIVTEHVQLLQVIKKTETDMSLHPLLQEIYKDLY
Sequence of Thyroid hormone receptor beta (Homo sapiens) (P10828 whole entry, looked up): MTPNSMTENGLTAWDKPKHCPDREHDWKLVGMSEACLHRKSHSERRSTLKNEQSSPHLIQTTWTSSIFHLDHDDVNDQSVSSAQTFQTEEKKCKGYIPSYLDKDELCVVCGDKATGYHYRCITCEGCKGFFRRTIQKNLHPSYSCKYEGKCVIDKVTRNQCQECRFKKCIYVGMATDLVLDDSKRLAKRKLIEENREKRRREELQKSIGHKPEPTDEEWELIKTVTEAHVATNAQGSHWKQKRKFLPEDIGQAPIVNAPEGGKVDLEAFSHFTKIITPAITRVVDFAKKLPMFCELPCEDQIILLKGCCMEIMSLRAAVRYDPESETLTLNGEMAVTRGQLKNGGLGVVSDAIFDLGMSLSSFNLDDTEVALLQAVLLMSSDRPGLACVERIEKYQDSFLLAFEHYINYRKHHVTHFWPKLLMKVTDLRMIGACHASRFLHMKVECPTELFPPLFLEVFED
Sequence of Glucocorticoid receptor (Homo sapiens) (P04150 whole entry, looked up): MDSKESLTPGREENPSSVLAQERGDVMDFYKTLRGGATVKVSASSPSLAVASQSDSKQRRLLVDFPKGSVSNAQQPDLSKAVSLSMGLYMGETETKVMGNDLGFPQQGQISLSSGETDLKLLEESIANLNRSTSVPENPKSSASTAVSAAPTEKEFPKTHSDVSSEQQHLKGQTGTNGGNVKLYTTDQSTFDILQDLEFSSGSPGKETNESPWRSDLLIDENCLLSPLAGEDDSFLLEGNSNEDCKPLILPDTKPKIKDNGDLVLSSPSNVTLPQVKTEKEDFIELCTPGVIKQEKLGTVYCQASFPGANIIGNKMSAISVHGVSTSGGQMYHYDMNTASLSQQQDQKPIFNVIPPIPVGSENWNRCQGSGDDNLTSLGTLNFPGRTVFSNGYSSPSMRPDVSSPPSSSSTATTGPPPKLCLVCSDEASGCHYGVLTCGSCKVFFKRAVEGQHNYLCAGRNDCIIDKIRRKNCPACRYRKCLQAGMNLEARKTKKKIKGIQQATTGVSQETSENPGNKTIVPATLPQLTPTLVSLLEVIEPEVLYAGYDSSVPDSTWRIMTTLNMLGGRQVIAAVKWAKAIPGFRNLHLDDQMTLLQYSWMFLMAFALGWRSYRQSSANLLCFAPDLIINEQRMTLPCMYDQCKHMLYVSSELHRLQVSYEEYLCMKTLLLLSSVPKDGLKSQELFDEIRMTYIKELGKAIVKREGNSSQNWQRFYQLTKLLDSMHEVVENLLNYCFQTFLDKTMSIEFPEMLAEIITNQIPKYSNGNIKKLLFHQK
Sequence of Androgen receptor (Homo sapiens) (P10275 whole entry, looked up): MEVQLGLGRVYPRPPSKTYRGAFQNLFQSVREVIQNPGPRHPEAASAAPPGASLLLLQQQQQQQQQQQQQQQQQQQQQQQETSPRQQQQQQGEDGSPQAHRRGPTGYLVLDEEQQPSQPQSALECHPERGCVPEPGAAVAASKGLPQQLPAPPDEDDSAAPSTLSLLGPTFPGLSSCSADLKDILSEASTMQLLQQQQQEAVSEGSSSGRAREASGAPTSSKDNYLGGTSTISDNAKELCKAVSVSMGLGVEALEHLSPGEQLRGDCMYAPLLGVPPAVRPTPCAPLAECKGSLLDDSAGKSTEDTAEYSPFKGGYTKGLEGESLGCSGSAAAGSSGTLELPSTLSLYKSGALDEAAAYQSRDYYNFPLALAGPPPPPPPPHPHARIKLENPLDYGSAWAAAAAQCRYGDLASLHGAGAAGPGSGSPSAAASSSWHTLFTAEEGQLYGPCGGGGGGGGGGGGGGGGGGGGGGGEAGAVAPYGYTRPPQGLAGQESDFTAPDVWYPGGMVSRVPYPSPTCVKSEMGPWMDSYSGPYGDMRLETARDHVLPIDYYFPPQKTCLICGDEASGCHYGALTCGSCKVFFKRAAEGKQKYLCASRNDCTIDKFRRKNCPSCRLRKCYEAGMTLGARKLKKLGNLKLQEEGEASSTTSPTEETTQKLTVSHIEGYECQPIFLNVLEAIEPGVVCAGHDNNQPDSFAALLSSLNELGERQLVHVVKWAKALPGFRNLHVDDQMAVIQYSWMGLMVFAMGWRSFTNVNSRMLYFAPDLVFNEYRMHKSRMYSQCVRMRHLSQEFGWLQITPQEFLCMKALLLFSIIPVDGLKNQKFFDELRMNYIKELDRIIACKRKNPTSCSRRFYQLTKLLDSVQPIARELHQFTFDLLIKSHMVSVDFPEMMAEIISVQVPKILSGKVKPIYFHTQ
Sequence of Vitamin D3 receptor (Homo sapiens) (P11473 whole entry, looked up): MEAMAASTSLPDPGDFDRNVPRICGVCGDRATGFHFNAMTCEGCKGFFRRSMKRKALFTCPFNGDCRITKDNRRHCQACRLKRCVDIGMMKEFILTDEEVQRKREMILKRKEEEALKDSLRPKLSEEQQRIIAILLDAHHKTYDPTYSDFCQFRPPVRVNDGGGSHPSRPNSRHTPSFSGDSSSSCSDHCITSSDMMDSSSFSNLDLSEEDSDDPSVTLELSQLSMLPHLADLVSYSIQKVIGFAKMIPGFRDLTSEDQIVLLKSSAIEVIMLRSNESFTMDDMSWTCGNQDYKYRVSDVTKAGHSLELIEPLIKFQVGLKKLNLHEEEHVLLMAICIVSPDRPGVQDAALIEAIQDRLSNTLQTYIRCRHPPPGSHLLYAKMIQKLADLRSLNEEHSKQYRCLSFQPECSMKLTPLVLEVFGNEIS
Sequence of Peroxisome proliferator-activated receptor delta (Homo sapiens) (Q03181 whole entry, looked up): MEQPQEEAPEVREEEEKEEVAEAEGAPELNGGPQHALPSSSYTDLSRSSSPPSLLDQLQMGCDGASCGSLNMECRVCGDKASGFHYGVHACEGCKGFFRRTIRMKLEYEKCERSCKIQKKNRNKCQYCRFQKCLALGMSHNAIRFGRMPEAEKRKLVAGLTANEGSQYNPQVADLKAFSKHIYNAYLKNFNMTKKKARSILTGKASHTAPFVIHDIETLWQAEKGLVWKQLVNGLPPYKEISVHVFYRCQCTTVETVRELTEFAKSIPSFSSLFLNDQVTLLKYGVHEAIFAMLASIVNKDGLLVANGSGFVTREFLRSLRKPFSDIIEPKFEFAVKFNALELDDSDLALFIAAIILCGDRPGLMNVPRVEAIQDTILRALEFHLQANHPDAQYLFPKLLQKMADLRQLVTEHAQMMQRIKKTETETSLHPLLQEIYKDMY
Sequence of Bile acid receptor (Homo sapiens) (Q96RI1 whole entry, looked up): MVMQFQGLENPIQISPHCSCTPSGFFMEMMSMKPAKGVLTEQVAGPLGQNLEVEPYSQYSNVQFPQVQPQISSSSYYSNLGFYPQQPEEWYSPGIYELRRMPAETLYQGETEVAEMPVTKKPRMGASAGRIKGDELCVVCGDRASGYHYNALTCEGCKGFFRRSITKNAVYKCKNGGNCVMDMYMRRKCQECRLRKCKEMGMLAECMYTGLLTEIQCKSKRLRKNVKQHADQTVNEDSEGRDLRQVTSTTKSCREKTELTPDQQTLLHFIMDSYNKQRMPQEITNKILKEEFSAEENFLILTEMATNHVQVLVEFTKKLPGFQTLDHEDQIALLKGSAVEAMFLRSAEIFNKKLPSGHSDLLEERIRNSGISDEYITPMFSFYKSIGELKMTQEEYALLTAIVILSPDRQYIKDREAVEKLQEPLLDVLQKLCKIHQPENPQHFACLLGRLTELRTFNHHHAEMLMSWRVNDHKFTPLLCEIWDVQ
Sequence of DNA dC->dU-editing enzyme APOBEC-3G (Homo sapiens) (Q9HC16 whole entry, looked up): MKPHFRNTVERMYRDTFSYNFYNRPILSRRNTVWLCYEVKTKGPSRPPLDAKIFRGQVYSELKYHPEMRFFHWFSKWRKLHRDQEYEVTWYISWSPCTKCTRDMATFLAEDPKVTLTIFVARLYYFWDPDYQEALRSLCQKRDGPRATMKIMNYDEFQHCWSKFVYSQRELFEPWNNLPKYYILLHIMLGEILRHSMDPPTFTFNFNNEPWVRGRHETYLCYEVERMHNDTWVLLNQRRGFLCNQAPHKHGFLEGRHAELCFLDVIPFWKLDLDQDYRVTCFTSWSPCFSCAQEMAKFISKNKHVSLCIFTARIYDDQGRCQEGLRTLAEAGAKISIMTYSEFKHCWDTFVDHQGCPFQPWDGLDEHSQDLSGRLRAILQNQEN

With `O=C1CCCN1CC#CCN1CCCC1` as the molecule, how does the outcome [1] read?
Its outcome is “inactive”.

Which outcome [1] does the source give for `CC1=NN=C(c2ccc(N)cc2)c2cc3c(cc2C1)OCO3` here?
Its outcome is “inactive”.

With `C[C@@H](N)Cc1cnc[nH]1` as the molecule, how does the outcome [1] read?
The outcome was “inactive”.

Which outcome [1] does the source give for `C[C@H]1CCCC=CC2C[C@H](O)C[C@@H]2[C@H](O)C=CC(=O)O1` (stereo not given in full) here?
The outcome was “inactive”.

For `C#CCOC(=O)C1=CCCN(C)C1`, which outcome [1] is on record?
Its outcome is “inactive”.

Which outcome [1] does the source give for `c1ccc2sc(C3(N4CCCCC4)CCCCC3)cc2c1` here?
Its outcome is “inactive”.

Which outcome [1] does the source give for `S=C(NC1CCCCC1)N1CCC(c2cnc[nH]2)CC1` here?
The outcome was “inactive”.

For `CCCCc1ccc(C(=O)O)nc1`, which outcome [1] is on record?
Its outcome is “inactive”.

For `CCCN1CCO[C@@H]2c3cc(O)ccc3OC[C@@H]21`, which outcome [1] is on record?
The outcome was “inactive”.

With `NCCc1c[nH]c2ccc(O)cc12` as the molecule, how does the outcome [1] read?
The outcome was “inactive”.

Which results are given for `O=[N+]([O-])/N=C1\NCCN1Cc1ccc(Cl)nc1`?
Potency [2]: inactive; outcome [3]: inactive; activation [4]: 8.09% (inactive); Potency [5]: inactive; outcome [6]: inactive; activation [7]: 1.01% (inactive); activation [8]: 6.65% (inactive); Potency [9]: inactive; outcome [10]: inactive; Potency [11]: inactive; Potency [12]: inactive; max response [13]: -17.3%; Potency [14]: inactive; outcome [15]: inactive; max response [16]: -10.6%

Which outcome [1] does the source give for `NC(=NCCC[C@H](N)C(=O)O)N[N+](=O)[O-]` here?
The outcome was “inactive”.

With `NCc1cc(=O)[nH]o1` as the molecule, how does the outcome [1] read?
The outcome was “inactive”.

With `C=CC(=O)NCNC(=O)C=C` as the molecule, how does the Potency [2] read?
The Potency was “inactive”.

And the outcome [3]?
The outcome was “inactive”.

And the activation [4]?
The activation was 20.4% (inactive) and 9.02% (inactive).

And the Potency [5]?
Its Potency is “inactive”.

What about the activation [8] of the same molecule?
The activation was 4.39% (inactive) and -21.1% (inactive).

What about the Potency [9] of the same molecule?
Its Potency is “inactive”.

What about the outcome [17] of the same molecule?
Its outcome is “inactive”.

What about the max response [18] of the same molecule?
The max response was -23.6%.

What about the Potency [19] of the same molecule?
Its Potency is “inactive”.

And the outcome [10]?
The outcome was “inactive”.

What about the Potency [11] of the same molecule?
Its Potency is “inactive”.

And the Potency [12]?
The Potency was “inactive”.

What about the outcome [20] of the same molecule?
Its outcome is “inactive”.

What about the max response [13] of the same molecule?
Its max response is 1.23% and 0.699%.

What about the Potency [14] of the same molecule?
Its Potency is “inactive”.

And the max response [16]?
Its max response is -7% and 1.5%.

Which outcome [1] does the source give for `CCCN(CCC)[C@@H]1CCc2ccc(O)cc2C1` here?
The outcome was “inactive”.

Which Potency [2] does the source give for `O=[N+]([O-])c1c(Cl)c(Cl)cc(Cl)c1Cl` here?
Its Potency is “inactive”.

And the outcome [3]?
Its outcome is “inactive”.

What about the outcome [6] of the same molecule?
Its outcome is “inactive”.

And the activation [7]?
The activation was -1.27% (inactive).

What about the outcome [17] of the same molecule?
The outcome was “inactive”.

What about the max response [18] of the same molecule?
The max response was -4.54%.

What about the Potency [19] of the same molecule?
Its Potency is “inactive”.

And the outcome [10]?
Its outcome is “inactive”.

And the Potency [11]?
Its Potency is 15.8 µM (active).

What about the Potency [12] of the same molecule?
Its Potency is “inactive”.

What about the outcome [20] of the same molecule?
Its outcome is “inactive”.

What about the max response [13] of the same molecule?
Its max response is -2.76%.

What about the Potency [14] of the same molecule?
Its Potency is “inactive”.

What about the outcome [15] of the same molecule?
Its outcome is “inactive”.

What about the max response [16] of the same molecule?
Its max response is -4.05%.

For `CC(=O)NCCc1c[nH]c2ccccc12`, which outcome [1] is on record?
The outcome was “inactive”.

Which results are given for `CCCCCC[C@H]1C(=O)O[C@H](C)[C@H](NC(=O)c2cccc(NC=O)c2O)C(=O)O[C@@H](C)[C@@H]1OC(=O)CC(C)C`?
outcome [1]: inactive; outcome [3]: inactive; activation [7]: -3.37% (inactive); activation [8]: -11.1% (inactive); outcome [15]: inactive

Which Potency [2] does the source give for `O=C(O)COc1nc(Cl)c(Cl)cc1Cl` here?
The Potency was “inactive”.

What about the outcome [3] of the same molecule?
Its outcome is “inactive”.

And the outcome [6]?
The outcome was “inactive”.

What about the activation [7] of the same molecule?
Its activation is -0.709% (inactive).

What about the activation [8] of the same molecule?
Its activation is -16% (inactive).

And the Potency [9]?
The Potency was “inactive”.

And the max response [18]?
Its max response is 110%.

And the Potency [19]?
The Potency was “inactive”.

What about the Potency [12] of the same molecule?
The Potency was “inactive”.

And the outcome [15]?
The outcome was “inactive”.

And the max response [16]?
The max response was 0.628%.

Which outcome [1] does the source give for `O=c1cccc2n1CC1CNC[C@H]2C1` here?
The outcome was “inactive”.

With `CC[C@@]1(O)C(=O)OCc2c1cc1n(c2=O)Cc2cc3ccccc3nc2-1` as the molecule, how does the outcome [1] read?
The outcome was “inactive”.

For `COC(=O)[C@@H](N)CCCN=C(N)N[N+](=O)[O-]`, which outcome [1] is on record?
The outcome was “inactive”.

Which results are given for `Nc1cccc2c(N)cccc12`?
Potency [5]: inactive; activation [7]: -1.29% (inactive) and -1.59% (inactive); activation [8]: -1.46% (inactive); outcome [17]: inactive; max response [18]: 0.56%; Potency [19]: inactive
